Test results taken from the supplement of paper PMC3334620.
In all, about 33,000 sequences were measured (“E-score (-0.5 to 0.5)”: median about -0.043, highest 2% from about 0.37 on). This is one part of a sample in which the highest values are shown more often than they occur.

Each sequence was assayed against T1, Upc2 (UniProt Q12151) (assay: PBM E-score (8-mer binding enrichment) (E-score (-0.5 to 0.5)); higher = stronger / more preferred TF binding). Conditions: protein concentration: 200 nM; construct: GST-full length.
T1 sequence: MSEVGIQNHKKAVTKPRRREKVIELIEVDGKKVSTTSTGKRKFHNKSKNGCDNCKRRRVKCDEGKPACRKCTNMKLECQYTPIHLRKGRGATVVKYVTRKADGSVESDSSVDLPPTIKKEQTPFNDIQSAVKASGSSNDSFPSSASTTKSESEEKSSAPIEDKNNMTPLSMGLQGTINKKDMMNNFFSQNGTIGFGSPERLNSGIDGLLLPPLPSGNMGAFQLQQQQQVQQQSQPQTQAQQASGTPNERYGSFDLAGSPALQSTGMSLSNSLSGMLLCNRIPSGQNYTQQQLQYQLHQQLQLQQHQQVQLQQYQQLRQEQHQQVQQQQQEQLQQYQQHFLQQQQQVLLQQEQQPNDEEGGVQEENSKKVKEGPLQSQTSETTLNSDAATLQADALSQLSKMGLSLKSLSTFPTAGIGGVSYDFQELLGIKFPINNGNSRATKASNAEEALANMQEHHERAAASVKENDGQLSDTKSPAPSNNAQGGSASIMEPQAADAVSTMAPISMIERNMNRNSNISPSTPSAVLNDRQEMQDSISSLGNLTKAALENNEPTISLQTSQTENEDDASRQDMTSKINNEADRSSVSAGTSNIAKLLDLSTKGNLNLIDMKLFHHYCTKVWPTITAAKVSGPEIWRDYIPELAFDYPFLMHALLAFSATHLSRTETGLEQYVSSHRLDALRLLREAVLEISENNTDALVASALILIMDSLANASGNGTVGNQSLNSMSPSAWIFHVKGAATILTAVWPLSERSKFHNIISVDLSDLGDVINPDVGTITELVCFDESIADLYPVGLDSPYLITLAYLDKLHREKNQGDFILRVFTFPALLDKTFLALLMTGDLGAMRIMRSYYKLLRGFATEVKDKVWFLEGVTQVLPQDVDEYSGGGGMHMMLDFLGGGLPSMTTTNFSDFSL
How it was run: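 For each ungapped eight-base word taken together with its reverse complement, the Universal PBM Analysis Suite assigned an E-score. Binding data came from GST-tagged yeast transcription factors, applied at about 100-200 nM, on universal all-10-mer Agilent arrays made double-stranded by primer extension. Fluorescent anti-GST marked bound protein, and scans were normalised with masliner.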

Sequence	PBM E-score
TCTCTCCA	-0.118
AACCCTCT	-0.202
CGTAGGGA	-0.0318
CTATGGAA	-0.161
ATCTGGTA	0.044
TACGAAGA	0.448
GAGTCGCA	0.0248
ACACGGTG	-0.0718
CGTACCCC	0.391
ATCCCGTG	0.0975
ACTTATTG	-0.116
CAGACTGA	-0.0971
GCAAAACA	-0.144
ACGATTTG	0.28
ACGTACGC	0.254
AACCATAA	-0.0292
CGCTCAGA	0.121
AATCTGAA	-0.00542
GTACGAGA	0.472
AACGAGTA	0.437
GATACGGA	0.278
CCCTCGTA	0.465
TAACGTCA	0.0914
CCATCGAA	-0.132
TCCGGGAA	-0.0708

Sequence	PBM E-score
GTATAAAC	0.4
GCATACCA	0.00545
ACTGTACA	0.133
CCGGTACA	0.106
CTCTTCCA	-0.0797
CGTATCAA	0.37
ACCGACTA	0.0499
AGCGTTTC	0.0667
CCCGTAAG	0.208
CGACTCTC	0.179
AGGTCGTC	0.0416
CGAACGTC	0.135
AGCGTGAA	-0.0302
AGAAGTTG	0.0297
CCAAAACG	0.114
ATACGATC	0.465
AGTGGATC	-0.0691
CCTTACAA	-0.227
CTTTACGC	0.332
CCCGTAAA	0.381
AAAGGAGC	-0.113
GGCCATGA	-0.134
AGTTACGA	0.383
CGTATAGC	0.483
AGACGGCG	-0.0186

Sequence	PBM E-score
ACGAGTGG	0.295
CGCATACA	0.114
ACGACACG	0.295
CCAAGGAC	-0.247
GCATCGGA	-0.0207
CACTGACG	-0.152
CGTGCATA	-0.0557
CTGTACGA	0.488
CTTTACGA	0.471
ATGCGTGC	0.03
ATATAGCA	-0.0248
CTCGTTAC	0.36
AACGGAAA	0.216
CGGTCGGA	-0.0376
ACTGTACG	0.433
ATGATCTA	-0.00479
GCTATGCC	-0.282
AGCGAGTG	0.204
CGAAGCAC	-0.0203
AGGTTAGC	-0.3
GTTTCGTA	0.446
GCGACGCA	0.108
AGGAGCCG	-0.224
GCACGTAC	0.227
CGAACGAA	0.398

Sequence	PBM E-score
GGTTACCA	0.156
AGCGAGGG	0.245
ACACGGCG	-0.0227
TCCAGCCA	-0.231
AATCCATG	-0.252
CACGTAAA	0.253
CCTTTACC	-0.191
CATACGTA	0.315
CCACTTCG	0.0558
ATTCGTCC	0.0624
GGGAGGTA	0.132
TCGCATAA	0.383
CCACGACA	-0.131
AGGTACGC	0.163
GTCGCTAA	0.271
TTGACCAA	-0.179
AAGCCAGA	-0.2
GGCTCGAA	-0.0434
AACGACCT	0.386
CCGACAGG	-0.0268
CGCGTAGA	0.165
AACGACCC	0.365
CTTTTATC	0.00372
ACTTGTCA	-0.235
TAGAACCA	-0.0454

Sequence	PBM E-score
AGTTCAAC	0.00196
CAACTGCG	-0.0371
GACGATGC	-0.0158
ACTCTATA	0.0319
AAGAGGCT	-0.257
CCCTGTAG	-0.234
AAAGGATC	-0.127
ACGACGGA	0.37
AGGAACCC	0.0161
AGTCGTTC	0.41
TCGTAGAA	0.39
GGTCGTAA	0.421
ACAGTAGA	-0.0149
GACGATAA	0.111
CCTGTACA	-0.0382
GTATATAC	0.395
GCGAACGA	0.418
AGCTATGG	-0.158
AACGATGT	0.388
TCAGGCAA	-0.146
CCATAGAA	-0.25
AGGAGCCT	-0.12
ACTTTACA	0.0242
CACGTACA	0.272
TCCGAGAA	0.248

Sequence	PBM E-score
GGGTTACC	0.0304
CCGGTGCA	-0.153
CCGAGGTA	0.125
GCGGTATA	0.151
AATCGAGC	0.286
TACTCAGA	-0.0518
CACGATTC	0.258
TCATACAA	0.0325
CATTAGCG	0.197
ATCATACA	0.0941
CGCTGCAC	-0.0173
CAGGACTC	-0.0969
AATGGTGT	-0.0602
CGCCCAAG	-0.0616
AGTCGTCA	-0.167
CAAATAGA	-0.0516
GCGTAGAA	0.0848
AGTACGTG	0.0272
CAATGGCG	-0.141
ATATGAAG	-0.19
GCCCCAGA	-0.09
ACGAGTAT	0.376
CATTACGA	0.316
GAATGCCC	0.0462
CAGTAGTC	0.0468

Sequence	PBM E-score
ACGTACGT	0.293
ATATACGA	0.492
ATAGTACC	-0.084
ACAAGACT	-0.00931
GTGAATAA	-0.0516
ATCAAATC	-0.078
GCAGTGGA	-0.123
CATGGCTC	-0.0993
GCCGTAGC	0.0955
GCACCGTA	0.371
AAAACGAG	0.316
ATGAGTGA	-0.101
AACGAATA	0.381
AGCCAACC	0.0299
AACGAGCC	0.449
ACACGAGC	0.273
GCGTTTCA	-0.0903
ACAACACT	0.0862
ACCGGCCC	0.0253
ATTCGTTC	0.428
ATTTCGCC	0.131
ACTTTACG	0.409
